Source: PubChem BioAssay AID1446 (The Scripps Research Institute Molecular Screening Center, 2008)
Among all 220,000 compounds or so, about 2,400 (1.1%) were called active. This excerpt belongs to a sample that is enriched for actives. Unmarked numbers belong to inactive results.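 Rule for the calls: active = inhibition above the campaign mean plus 3 SD over all tested compounds (cut at about 24% in these data); inactive = the rest.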

Assay: viability loss in Ba/F3 EpoR-JAK2V617F cells – cell-based, luminescence, JAK2V617F inhibitor project, primary screen (AID 1446);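 note: cytokine-independent growth of Ba/F3 cells driven by EpoR plus mutant JAK2; 0% = DMSO-treated cells and 100% = JAK inhibitor I control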
Details: ATP luminescence, at 5.6 µM, hits give high values
With `CN(C)CC1Oc2ccccc2OC1(O)c1ccccc1` (stereo not given) the inhibition was 91.1% (active). For `CC1=CC(=Cc2sc3ccccc3[n+]2C)C=C(C)O1`, the inhibition was 101% (active). For `CCOc1cccc(=NC2CCCCC2)c2c(C)[nH]c(C)c12`, the inhibition was 34% (active). With `O=c1[nH]c(=O)n(-c2ccc(F)cc2)c(O)c1C=NCCN1CCCCC1` the inhibition was 0.16%. Work on `CNC(=O)O/N=C(\N)Cc1csc2ccc(Cl)cc12` yielded an inhibition of 1.27%. `CC1=C(C(=O)Nc2ccccc2)S(=O)(=O)CCO1` gave an inhibition of -1.56%. In the case of `Cn1c(O)c(C(=Nc2ccc(F)cc2)c2ccccc2)c(=O)n(C)c1=O`, the inhibition is reported as -3.28%. With `O=c1[nH]c(=O)n(CCc2ccccc2)c(O)c1/C=N/N1CCOCC1` the inhibition was -2.98%. Compound `CCOP(=O)(OCC)C(NC(=O)NC)C(N)=O` (stereo not given) has an inhibition of 3.57%. Work on `O=c1[nH]c(CN2CC=C(c3ccccc3)CC2)nc2scc(-c3cccs3)c12` yielded an inhibition of -4.83%. `COc1ccc(-n2c(-c3ccccc3)nc3ccccc3c2=O)cc1` gave an inhibition of 0.29%. With `CCCCCCCCCCCCn1ccc(=N)cc1` the inhibition was 98.4% (active). In the case of `Cc1cccc(NC(=O)OC2CN3CCC2CC3)c1` (stereo not given), the inhibition is reported as 2.6%. Compound `O=C1NC(=O)N(CCc2ccc(F)cc2)C(=O)/C1=C/C=C/c1ccccc1` has an inhibition of 1.28%. `O=c1[nH]c(=O)n(CCc2ccc(F)cc2)c(O)c1/C=N/N1CCCCC1` showed an inhibition of -0.8%. In the case of `O=C(O)COc1ccccc1/C=C1\C(=O)NC(=O)N(CCC2=CCCCC2)C1=O`, the inhibition is reported as -1.88%. For `CCCCC(=O)N/N=C/c1c(O)n(CCC2=CCCCC2)c(=O)[nH]c1=O`, the inhibition was -0.19%. For `Cc1ccc(CN2CCCC(C(=O)c3ccc4c(c3)OCO4)C2)cc1C` (stereo not given), the inhibition was -3.5%. With `COc1cc(OC)cc(C2(C#N)CCN(C)CC2)c1` the inhibition was -0.42%. Work on `CSc1nc2ccc(C)cc2c(=O)n1-c1cccnc1` yielded an inhibition of 3.49%. Work on `CN1CCN(/N=C/c2c[nH]c3ccccc23)CC1` yielded an inhibition of -2.46%. `CC1=C2C(=O)C3C(CC=C4CC(OC5OC(O)C(O)C(O)C5CO)CCC43C)C2CCC12OC1CC(C)CNC1C2C` (stereo not given) gave an inhibition of 0.84%. In the case of `CCOc1ccc(-c2cc(C)[n+](CCN(CC)CC)c(-c3ccc(OCC)cc3)c2)cc1`, the inhibition is reported as 98.2% (active). With `CC1(C)Cc2c(C#N)c(N3CCNCC3)nc(-c3ccco3)c2CS1` the inhibition was 1.65%. `CCOP(=O)(OCC)C(NC(=O)c1ccc(OC)cc1)C(Cl)(Cl)Cl` (stereo not given) showed an inhibition of 1.2%.
